Data on 25 molecules can be found in PubChem BioAssay (NCATS).

Test [1] deals with Calcium and integrin-binding protein 1 (Homo sapiens) (UniProt Q99828). The experiment in a line: Primary qHTS for Identification of Calcium Integrin Binding Protein 1 (CIB1) Competitor (AID 1508620).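 Note: GST tagged CIB1 binding a fluorescein labelled alphaIIb integrin peptide tracer; top concentration of the series differs between compounds.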 Particulars: CIB1-GST / FITC-alphaIIb peptide fluorescence polarization; series mostly up to 114 µM. The gist of the method:
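CIB1-GST (1 uM final) and compound incubated 15 min at room temperature before adding FITC-alphaIIb peptide tracer (100 nM final). Competition for binding read by fluorescence polarization (ex 480, em 540) after another 15 min at room temperature.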

Test [2] addresses Cytochrome P450 2D6 (Homo sapiens) (UniProt P10635). The test is described as follows: Cytochrome P450 family 2 subfamily D member 6 (CYP2D6) small molecule antagonists: luciferase biochemical (cell-free) qHTS assay (AID 1645840; active = well fitted curve in the direction sought with a large enough effect in the repeat runs; an effect the other way counts as inactive or inconclusive; note: nearly all actives have a fitted effect of over 55% in size; note: potency is the fitted concentration of half-maximal effect). Conditions: P450-Glo CYP2D6 enzyme, luciferin luminescence, 1 h; series mostly up to 57.4 µM. The gist of the method: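 P450-Glo CYP2D6 system: proluciferin substrate converted by enzyme to luciferin, read by luminescence proportional to activity. Enzyme-substrate mix with compound 10 min at room temperature, then NADPH regeneration 1 h before detection reagent.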

In test [3] the target is Cytochrome P450 2C9 (Homo sapiens) (UniProt P11712). The experiment in a line: Cytochrome P450 family 2 subfamily C member 9 (CYP2C9) small molecule antagonists: luciferase biochemical (cell-free) qHTS assay (AID 1645842; active = well fitted curve in the direction sought with a large enough effect in the repeat runs; an effect the other way counts as inactive or inconclusive; note: nearly all actives have a fitted effect of over 55% in size; note: potency is the fitted concentration of half-maximal effect). Particulars: P450-Glo CYP2C9 enzyme assay, luciferin luminescence; series mostly up to 57.4 µM. The gist of the method:
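P450-Glo CYP2C9 system: proluciferin substrate with enzyme in mix containing 0.4% BSA, 10 min at room temperature, then NADPH regeneration solution added and incubated 1 h at 37C. Detection reagent stopped reaction; luminescence read after 20 min as RLU.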

A short description of test [4]: Primary qHTS for inhibitors of nuclear receptor binding SET domain protein 2 (NSD2) in an isogenic RCH-ACV NSD2 p.E1099K mutant (9B) (AID 1645876). Note: nearly all actives have a fitted effect of over 70% in size. Note: potency is the fitted concentration of half-maximal effect. Particulars: RCH-ACV NSD2 E1099K (9B) viability, CellTiter-Glo, 72 h; series mostly up to 44.9 µM.
Test [5] is described as follows: Primary qHTS for inhibitors of nuclear receptor binding SET domain protein 2 (NSD2) in an RCH-ACV wild type WT cells (2C) (AID 1645877). Note: nearly all actives have a fitted effect of over 70% in size. Note: potency is the fitted concentration of half-maximal effect. Conditions: RCH-ACV (leukaemia line) NSD2 WT (2C) viability, CellTiter-Glo, 72 h; series mostly up to 44.9 µM.

Several values for one entry are separate records, joined by “and”; a condition that tells them apart may be missing. Equal values may be shown once. Results filed as inconclusive are left out. Activity calls are given as the source filed them. Unless noted, calls come from the whole dose curve; as a rule, active = well fitted curve in the direction sought with a large enough effect; inconclusive = small, poorly fitted or top-dose-only effect, or another doubt; inactive = no such curve, though single readings can be large; an effect the other way counts as inactive or inconclusive.

Calcium and integrin-binding protein 1 (Homo sapiens), sequence (Q99828 whole entry, looked up): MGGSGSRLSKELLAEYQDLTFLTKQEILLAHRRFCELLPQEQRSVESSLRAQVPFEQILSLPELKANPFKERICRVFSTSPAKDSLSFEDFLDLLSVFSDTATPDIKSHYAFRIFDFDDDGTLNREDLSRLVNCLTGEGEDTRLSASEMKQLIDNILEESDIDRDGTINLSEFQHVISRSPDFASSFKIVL
Cytochrome P450 2D6 (Homo sapiens), sequence (P10635 whole entry, looked up): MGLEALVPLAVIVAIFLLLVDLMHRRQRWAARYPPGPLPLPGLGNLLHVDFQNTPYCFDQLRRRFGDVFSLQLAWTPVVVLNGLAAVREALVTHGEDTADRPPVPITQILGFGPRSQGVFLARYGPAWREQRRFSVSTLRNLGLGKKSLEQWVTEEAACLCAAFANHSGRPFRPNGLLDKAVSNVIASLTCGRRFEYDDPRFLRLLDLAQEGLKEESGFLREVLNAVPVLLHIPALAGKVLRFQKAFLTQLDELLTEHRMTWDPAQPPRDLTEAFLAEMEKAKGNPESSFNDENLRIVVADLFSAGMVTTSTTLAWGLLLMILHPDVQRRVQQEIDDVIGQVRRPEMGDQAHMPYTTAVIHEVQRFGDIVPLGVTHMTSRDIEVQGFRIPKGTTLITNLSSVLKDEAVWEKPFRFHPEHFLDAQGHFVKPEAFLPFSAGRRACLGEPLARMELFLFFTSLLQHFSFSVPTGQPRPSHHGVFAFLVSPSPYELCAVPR
Cytochrome P450 2C9 (Homo sapiens), sequence (P11712 whole entry, looked up): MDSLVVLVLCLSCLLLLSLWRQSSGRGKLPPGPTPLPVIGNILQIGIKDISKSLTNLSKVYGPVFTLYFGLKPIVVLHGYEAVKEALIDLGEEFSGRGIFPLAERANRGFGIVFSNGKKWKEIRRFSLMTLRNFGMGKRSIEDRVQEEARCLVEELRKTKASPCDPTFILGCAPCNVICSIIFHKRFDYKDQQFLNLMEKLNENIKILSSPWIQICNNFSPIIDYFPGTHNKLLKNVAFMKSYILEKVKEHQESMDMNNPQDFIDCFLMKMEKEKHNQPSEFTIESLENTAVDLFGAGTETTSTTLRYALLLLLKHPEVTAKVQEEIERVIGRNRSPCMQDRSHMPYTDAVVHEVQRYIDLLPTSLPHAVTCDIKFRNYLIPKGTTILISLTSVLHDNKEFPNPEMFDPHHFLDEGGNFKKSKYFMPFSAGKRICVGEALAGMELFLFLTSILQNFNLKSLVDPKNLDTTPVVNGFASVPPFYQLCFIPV

As for `C[C@@H](NC(=O)c1ccc(C#Cc2cccc(F)c2)cn1)C(C)(C)O`, the Potency entry in test [1], in test [2], in test [4] and in test [5] was “inactive” each time. The Potency in test [3] was 16.9 µM (active).
`CC(C)CCNc1ncccc1C(=O)N1CCN(Cc2ccccc2)CC1`: the Potency entry in test [1], in test [4] and in test [5] was “inactive” throughout. The Potency in test [2] is 5.35 µM (active); in test [3], 10.7 µM (active).
Turning to `Cc1c(C(=O)Nc2ccc(N3CCC(N4CCOCC4)CC3)c(C#N)c2)cnn1-c1ccc(Cl)cc1`, the Potency entry in test [1] was “inactive”. Further, the Potency in test [2] was 12 µM (active); in test [3], 2.13 µM (active); in test [4], 0.23 µM (active); in test [5], 0.23 µM (active).
Take `COc1c(C)cnc(Cn2cc(C#CCC(C)(C)O)c3c(Cl)nc(N)nc32)c1C`: the Potency entry in test [1] and in test [2] was “inactive” in each case. Moreover, the results for the Potency in test [3], in test [4] and in test [5] were 2.39 µM (active), 0.129 µM (active) and 0.145 µM (active), respectively.
With `NS(=O)(=O)Nc1ncnc(OCCOc2ncc(Br)cn2)c1-c1ccc(Br)cc1`, the Potency entry in test [1] and in test [2] was “inactive” in each case. The Potency in test [3] was 4.77 µM (active); in test [4] it was 16.3 µM (active); in test [5] it was 11.5 µM (active).
As for `C#CC(=O)N(c1ccc(OC)cc1OC)C(C(=O)NCC(=O)OCC)c1cccs1` (stereo not given), in test [1], the Potency entry is “inactive”. For the same molecule, the Potency in test [2] was 12 µM (active); in test [3] it was 12 µM (active); in test [4], 0.183 µM (active); in test [5], 0.0649 µM (active).
Take `Cc1noc(C)c1-c1cc(O)cc(C(O)c2ccccc2)c1` (stereo not given): in test [1], the Potency result was “inactive”. The Potency in test [2] is 16.9 µM (active); in test [3], 0.849 µM (active); in test [4] it was 0.916 µM (active); in test [5], 1.03 µM (active).
For `CCCC(CCC)C(=O)Nc1ccn([C@@H]2O[C@H](CO)[C@@H](O)C2(F)F)c(=O)n1`, in that order: “inactive”, “inactive”, 8.49 µM (active), 1.48 µM (active) and 0.934 µM (active).
For `CCCC(Nc1nc(-c2ccc(NC(=O)NCC)c(OC)c2)ncc1C)c1cccnc1` (stereo not given), in that order: “inactive”, 5.35 µM (active), 0.239 µM (active), 0.183 µM (active) and 0.115 µM (active).
As for `CC#CC(=O)Nc1ccc2ncnc(Nc3cccc(Br)c3)c2c1`, the Potency entry in test [1], in test [2] and in test [3] was “inactive” each time. Moreover, the Potency was 1.29 µM (active) and 1.3 µM (active) in test [4]; 1.03 µM (active) and 1.16 µM (active) in test [5].
Regarding `COc1ccc(-c2ccc3c(N4CCOCC4C)nc(N4CCOCC4C)nc3n2)cc1CO` (stereo not given), the Potency result in test [1] and in test [2] was “inactive” each time. Further, the Potency in test [3] is 4.77 µM (active); in test [4] it was 0.0325 µM (active); in test [5], 0.0515 µM (active).
For the molecule `Nc1ncnc2c1c(-c1ccc(Oc3ccccc3)cc1)nn2[C@@H]1CCCNC1`, the Potency entry in test [1] and in test [3] was “inactive” in each case. The results for the Potency in test [2], in test [4] and in test [5] were 15.1 µM (active), 1.63 µM (active) and 2.3 µM (active), respectively.
As to `CNC(=O)[C@@H](c1ccccc1)N1CCc2cc(OC)c(OC)cc2[C@@H]1CCc1ccc(C(F)(F)F)cc1`, in test [1], the Potency result is “inactive”. Also, the Potency in test [2] is 4.77 µM (active); in test [3], 6.74 µM (active); in test [4] it was 23 µM (active); in test [5], 16.3 µM (active).
For `C[C@@H](N[C@H]1CCCC[C@@H]1NC(=O)c1ccc(Cl)cc1)c1cccc2ccccc12`, in that order: “inactive”, 0.756 µM (active), 12 µM (active), 14.5 µM (active) and 9.16 µM (active).
As for `CC(=O)N1CCN(CCOc2ccc(C3CCN(C4=Nn5c(nnc5C(F)(F)F)CC4)CC3)cc2)CC1`, the Potency entry in test [1] and in test [2] was “inactive” each time. Also, the Potency is 12 µM (active) in test [3], 5.15 µM (active) in test [4] and 6.49 µM (active) in test [5].
For `O=S(=O)(N[C@H]1CCCC[C@@H]1N1CCOCC1)c1ccc(Cl)cc1`, the Potency entry in test [1], in test [4] and in test [5] was “inactive” each time. Further, the Potency in test [2] and in test [3] was 5.35 µM (active) each time.
Take `COc1cc(NC(=O)c2cc(C3CC3)on2)c(OC)cc1Cl`: the Potency entry in test [1], in test [4] and in test [5] was “inactive” each time. Also, the Potency is 2.39 µM (active) in test [2] and 10.7 µM (active) in test [3].
Regarding `C#CCOc1ccc2c(c1)c(-c1ccc(C(C)C)cc1)nc(=O)n2C(C)C`, the Potency result in test [1] was “inactive”. The Potency in test [2] was 23.9 µM (active); in test [3], 2.68 µM (active); in test [4] it was 8.17 µM (active); in test [5] it was 11.5 µM (active).
On to `Cc1cc(Nc2nc(-c3ccccc3)nc3ccccc23)n[nH]1`, for which the Potency result in test [1] and in test [2] was “inactive” in each case. Further, the Potency in test [3] is 10.7 µM (active); in test [4], 2.9 µM (active); in test [5] it was 3.25 µM (active).
As for `N#Cc1ccc2ncnc(NCCc3ccccc3)c2c1`, in test [1], the Potency entry is “inactive”. Besides, the Potency in test [2] is 15.1 µM (active); in test [3], 26.8 µM (active); in test [4] it was 6.49 µM (active); in test [5] it was 4.09 µM (active).
For `CCN1C(C)(C)CC(Oc2ccc(C(=O)Nc3ccc(NC(=O)Nc4cc(C(C)(C)C)on4)cc3)nc2)CC1(C)C`, in that order: “inactive”, 19 µM (active), “inactive”, 4.11 µM (active) and 6.51 µM (active).
For the molecule `CN1CCN(Cc2ccc(NC(=O)Cc3ccc(Oc4cc(NC(=O)C5CC5)ncn4)cc3)cc2C(F)(F)F)CC1`, in test [1], the Potency result was “inactive”. Also, the Potency is 15.1 µM (active) in test [2], 19 µM (active) in test [3], 0.649 µM (active) in test [4] and 0.817 µM (active) in test [5].
For `COc1cc(CCc2cc(NC(=O)c3ccc(N4CC(C)NC(C)C4)cc3)n[nH]2)cc(OC)c1` (stereo not given), in that order: “inactive”, 12 µM (active), “inactive”, 9.16 µM (active) and 10.3 µM (active).
With `CC(C)(C)c1ccc(-c2nc3c(N4CCN(Cc5ccc6nccnc6c5)CC4)cccc3[nH]2)cc1`, the Potency entry in test [1] and in test [2] was “inactive” in each case. Also, the Potency was 2.13 µM (active) in test [3], 9.16 µM (active) in test [4] and 11.5 µM (active) in test [5].
For the molecule `O=C(c1ccc(OC(F)F)c(C#Cc2ccccn2)c1)N1Cc2cccnc2C1`, the Potency result in test [1], in test [3], in test [4] and in test [5] was “inactive” each time. In addition, the Potency in test [2] was 21.3 µM (active).
